From PubChem BioAssay
Most compounds without a hit are left out; they make up all but 6.6% or so of the library.
SW480 rereplic: induces DNA re-replication in SW480 colon adenocarcinoma cells; Potency, µM (top dose mostly 46.1 µM), most hits filed as activators; SW480 DNA re-replication, Hoechst DNA content imaging, 48 h; 1.8% of 340,000 active; AID 624297; further: nearly all actives have a fitted effect of over 55% in size
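Image-based read-out: total Hoechst fluorescence of nuclei (405 nm excitation, 500-530 nm emission), with hits raising the fraction of high-intensity nuclei. SW480 colon cells incubated 48 hr with compounds at 37 C.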
KB-3-1 cytotox: KB-3-1 parental cell cytotoxicity; Potency, µM (series often up to 46.1 µM), actives largely listed as cytotoxic; AID 1347075; KB-3-1 viability, CellTiter-Glo ATP luminescence, 72 h; 1.4% of 400,000 active; further: nearly all actives have a fitted effect of over 60% in size
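Viability of parental KB-3-1 cells, measured by CellTiter-Glo luminescence, followed a 72 h incubation at 37 °C with pinned compounds in phenol-red-free DMEM containing 10% FBS.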
PTAP TSG101 blk: blocks PTAP/TSG101 interaction to inhibit HIV-1 budding | AID 493005 | 340,000 tested, under 10 active | Potency, µM (series often up to 115 µM), usual class: inhibitors | Fluorescence polarization, FITC-PTAP peptide / Tsg101 binding | Q99816; active means well fitted inhibition curve with a large enough effect in the main read-out, with a control signal flat, not every such curve was filed as active; inconclusive means small, poorly fitted or top-dose-only effect, or effect the other way, or a change in a side signal; inactive means no such curve, though single readings can be large or run the other way
Target sequence (Q99816 whole entry, looked up): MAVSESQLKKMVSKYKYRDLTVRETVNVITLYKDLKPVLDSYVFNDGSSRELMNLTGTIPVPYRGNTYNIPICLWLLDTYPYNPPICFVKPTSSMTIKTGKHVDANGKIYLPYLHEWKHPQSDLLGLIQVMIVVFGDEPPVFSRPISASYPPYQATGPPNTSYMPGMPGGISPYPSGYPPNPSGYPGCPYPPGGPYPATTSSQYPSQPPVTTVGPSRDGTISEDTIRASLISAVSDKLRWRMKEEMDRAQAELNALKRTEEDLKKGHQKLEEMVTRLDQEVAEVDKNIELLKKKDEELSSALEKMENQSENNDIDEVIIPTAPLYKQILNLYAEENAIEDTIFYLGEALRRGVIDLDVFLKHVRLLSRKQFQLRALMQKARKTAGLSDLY
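FP read-out: FITC-PTAP peptide, 50 nM final, binding Tsg101 binding domain, 10 uM final; 20 min, r.t.; 10 mM HEPES pH 7.5, 0.15 M NaCl, 0.01% Tween 20, 3 mM EDTA, 0.1 mM TCEP.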
RGS4 inhibitor: inhibitors of human regulator of G protein signaling 4 | P49798 | Transcreener GDP fluorescence polarization, RGS4-accelerated GTP hydrolysis | Potency, µM (top dose mostly 114 µM), hits mostly inhibitors | 0.039% of 390,000 active; further: nearly all actives have a fitted effect of over 75% in size
Target sequence (P49798 whole entry, looked up): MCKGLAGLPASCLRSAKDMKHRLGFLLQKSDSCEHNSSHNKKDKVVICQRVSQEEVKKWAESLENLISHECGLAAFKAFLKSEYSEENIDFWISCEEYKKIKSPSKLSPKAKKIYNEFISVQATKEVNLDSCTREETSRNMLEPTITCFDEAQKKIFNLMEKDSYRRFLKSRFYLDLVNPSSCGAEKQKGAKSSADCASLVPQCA
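MLSMR compounds (23 nl, pin-transferred) preincubated 10 min at room temperature with a 500nM (2x) first reagent, then RGS4 at 900nM (2x) plus Transcreener GDP mix added; fluorescence polarization (620/688 nm) read before and after 90 min at 30 °C.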
KB-V1 MDR tox: kills drug-selected multidrug resistant KB-V1 cells; Potency, µM (series often up to 46.1 µM), usual class: cytotoxic; KB-V1 MDR cells viability, CellTiter-Glo, 72 h; 3.4% of 400,000 active; further: nearly all actives have a fitted effect of over 60% in size
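Potencies derive from concentration-effect curves fitted to normalized luminescence (CellTiter-Glo) of KB-V1 cells treated for 72 h at 37 degrees C in phenol-red-free DMEM containing 10% FBS.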
MCF10A rerep: DNA re-replication induction in MCF 10a cells. 2.9% of 350,000 active. AID 624296. Potency, µM (top dose mostly 46.1 µM), usual class: activators. MCF 10A DNA re-replication, Hoechst nuclear intensity, 48 h; further: nearly all actives have a fitted effect of over 50% in size
Numbers stand for hits; . = inactive; ? = inconclusive; / = no result given; [ ] = another dose, or the depositor's remark. Unless noted, the call rests on the fitted dose curve; in most records, active means well fitted curve in the direction sought with a large enough effect; inconclusive means small, poorly fitted or top-dose-only effect, or another doubt; inactive means no such curve, though single readings can be large; an effect the other way counts as inactive or inconclusive.

SMILES | SW480 rereplic | KB-3-1 cytotox | PTAP TSG101 blk | RGS4 inhibitor | KB-V1 MDR tox | MCF10A rerep
CN(C)c1ccc(C(CNC(=O)c2ccccc2F)N2CCc3ccccc32)cc1 (stereo not given) | / | . | / | . | . | /
COc1cc(-c2onc3ccc(Br)cc23)cc(OC)c1OC | 18.4µM | 5.17µM | . | . | 2.06µM | ?
O=C1CCc2cc(S(=O)(=O)NC(C(=O)Nc3ccc(F)cc3)c3ccccc3)ccc2N1 (stereo not given) | / | . | / | . | . | /
CC(C)(C)OC(=O)N1CCC(c2nnc(SCc3ccccc3F)o2)CC1 | / | . | / | . | ? | /
Cc1ccc(/C=N/NC(=O)CSc2nc3ccccc3c(=O)n2-c2ccccc2)s1 | . | . | . | . | . | .
COc1ccc(C(=O)NCC(c2ccc3c(c2)OCO3)N2CCOCC2)cc1OC (stereo not given) | / | . | / | . | . | /
O=C(NNC(=S)Nc1ccc(F)cc1)c1ccccc1OC(F)F | . | . | . | . | ? | .
Clc1ccc(OCCn2cnc3ccccc32)c(Cl)c1 | . | ? | . | . | 16µM | .
O=C(N/N=C/C(Br)=C/c1ccccc1)c1cc(-c2ccco2)[nH]n1 | . | ? | . | . | ? | 7.31µM
CC(NC(=O)COc1ccccc1-c1ccccc1)c1ccccc1 (stereo not given) | . | . | . | . | . | 4.6µM
CCCCn1c(Oc2ccc(C(=O)OC)cc2)nc2c1c(=O)n(C)c(=O)n2C | . | . | . | . | 16µM | .
O=C(CCCNS(=O)(=O)c1cccc2nsnc12)NCCc1ccccc1 | . | . | . | . | . | .
COc1ccccc1CCNC(=O)c1c(N)[nH]c(C(=O)c2ccccc2)c1-c1ccc(Br)cc1 | / | ? | / | / | 15µM | /
CN(CC(=O)NCCc1ccccc1)S(=O)(=O)c1cccc2nsnc12 | ? | . | . | . | 9.2µM | .
COc1ccccc1C(CNC(=O)c1cccc(S(=O)(=O)N2CCCc3ccccc32)c1)N(C)C (stereo not given) | . | . | . | . | 5.8µM | .
Cc1cccc(NC(=O)c2ccc([N+](=O)[O-])o2)c1C | 7.3µM | . | . | . | ? | 13µM
O=C(Cc1cccs1)Nc1nnc(SCC(=O)N2CCCCC2)s1 | . | . | . | .[11.4 µM] | . | .
Cc1ccc(NC2=NC3(CCCCC3)N=C(N)N2)c(C)c1 | . | 7.3µM | . | . | . | .
Cc1nc2ccccc2cc1OCc1ccc(Cl)cc1 | . | 2.6µM | . | . | 1.8µM | ?
CCOC(=O)c1ccc(NC(=S)Nc2ccc(C)cc2)cc1 | . | . | . | . | . | .
Cc1ccc(-c2cc(-c3ccccc3)nc(N/N=C/c3cccnc3)n2)cc1 | ? | . | / | . | ? | 9.2µM
O=C(Nc1cccc(NC(=O)c2ccccc2Cl)c1)c1ccc([N+](=O)[O-])o1 | ? | ? | . | . | ? | 3.66µM
COc1cccc(CN(C)Cc2cc(=O)oc3cc(O)c(Cl)cc23)c1 | ? | ? | . | . | . | 20.6µM
COc1ccccc1CNC(=O)C1CCN(C2=NS(=O)(=O)C(c3ccc(C)c(C)c3)=C2C)CC1 | / | . | / | . | . | /
CCOC(=O)N1CCN(Cc2nc3cc(NC(=O)C(C)C)ccc3n2C(C)C)CC1 | / | 0.651µM | / | . | . | /
SMILES | SW480 rereplic | KB-3-1 cytotox | PTAP TSG101 blk | RGS4 inhibitor | KB-V1 MDR tox | MCF10A rerep
Cc1cc(C(=O)C(C)OC(=O)c2ccc(NC(=O)CC#N)cc2)c(C)n1-c1ccccc1 (stereo not given) | 3.3µM | . | . | . | . | ?
COc1cc(/C=C/c2ccc3cccc(OC)c3n2)c(OC(C)=O)c([N+](=O)[O-])c1 | ? | ? | . | . | ? | 6.51µM
CC(C)COC(=O)NCCOC(=O)Nc1cccc(Cl)c1 | .[9.22 µM] | . | . | . | . | ?
COc1cc(C(=O)NN=Cc2ccc(N(C)C)cc2)cc(OC)c1OC | / | 1.5µM | / | / | 3.7µM | /
CCOc1cc(-c2ccc3c(c2)OCO3)cc(=[O+]CC)c2c(C)oc(C)c12 | / | . | / | . | . | /
CC(C)c1cnc2c(c1SCC(=O)c1ccccc1)c(=O)n(C)c(=O)n2C | / | / | / | . | / | /
CCOC(=O)c1cc(-c2ccc(F)cc2)n(CCC(=O)NCc2ccc(C)cc2)c1C | / | . | / | . | . | /
O=C(Cn1c(=O)oc2ccccc21)NCc1ccccc1Cl | / | / | / | . | / | /
O=C(NCc1cccnc1)/C(=C/c1ccc(Cl)cc1)NC(=O)c1ccccc1 | . | . | . | . | . | .
Cc1ccc(S(=O)(=O)Nc2ccc(Cl)cc2C(=O)c2ccccc2)cc1 | . | . | . | . | ? | ?
Cc1ccc(S(=O)(=O)N2CCN(S(=O)(=O)N3CCC(C)CC3)CC2)c(C)c1 | . | . | . | . | ? | .
NS(=O)(=O)c1cccc(NC(=O)CSc2nn(-c3ccccc3)c(=S)s2)c1 | . | . | . | . | . | .
CCC(=O)Nc1ccc(-c2ccc(NC(=O)CC)c(OC)c2)cc1OC | ? | . | . | . | . | .
COc1ccc(-c2nc(Cn3c(SCc4cccc(C(F)(F)F)c4)nc4cccnc43)c(C)o2)cc1OC | / | / | / | . | / | /
O=C(NCC1CCCO1)c1csc2c1CCCCC2 (stereo not given) | . | . | . | . | . | 2.6µM
Cc1cccc(N(CC(=O)N2CCCCCC2)S(C)(=O)=O)c1 | . | . | . | . | . | .
CCCNC(=O)C1CCC(Cn2c(=O)c3sccc3n(CC(=O)NCc3cccc(OC)c3OC)c2=O)CC1 (stereo not given) | / | . | / | . | . | /
Oc1c(Cl)cc(Cl)c2cccnc12 | 3.8µM | ? | . | . | . | 6.7µM
Cc1ccc(S(=O)(=O)Nc2ccc(Br)cc2C(NCC(=O)O)c2ccccc2)cc1 (stereo not given) | . | . | . | . | ? | ?
COc1ccc(CNC(=O)c2cc(-c3cccs3)nc3ccccc23)c(OC)c1 | / | . | / | . | . | /
CCc1ccc(NC(=O)CSc2nc3c(c(=O)[nH]2)CN(Cc2ccc(C)cc2)CC3)cc1 | / | . | / | . | . | /
CCOC(=O)C1=C(N)Oc2ccc3ccccc3c2C1c1cccnc1 (stereo not given) | .[9.22 µM] | ? | . | . | 11µM | ?
Cc1sc2ncnc(SCC(=O)c3ccc4c(c3)OCCO4)c2c1-c1ccccc1 | / | . | . | . | 16µM | .
CCn1cc(C(=O)OCC(=O)c2cc(C)n(-c3cccc(C(F)(F)F)c3)c2C)c(=O)c2ccc(C)nc21 | . | . | . | . | 23µM | .
Cc1ccc(S(=O)(=O)Nc2ccc(C(OC(=O)c3ccccc3[N+](=O)[O-])(C(F)(F)F)C(F)(F)F)cc2)cc1 | ? | ? | . | . | 3.7µM | ?
